PubChem BioAssay (NCI)
The panel holds about 83,000 compounds, 20% with a hit somewhere; the sample as a whole holds those more often.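 Note: values are percent growth. 100 is the growth of untreated cells, values between 100 and 0 indicate rising inhibition; between -100 and 0 indicates cell death.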 Calls of active or inactive are those of the source. The calls were made as follows: active = growth percent below 10; inactive = the rest.

Test system: TK-10 renal
Test: NCI-60 one-dose screen, 48 h (100 = growth as untreated, 0 = no growth, -100 = all killed)
Settings: 10 µM unless noted

SMILES | growth
C=C(C)[C@@H]1CC[C@]2(C(=O)N3CCCNCC3)CC[C@]3(C)[C@H](CC[C@@H]4[C@@]5(C)CCC(=O)C(C)(C)[C@@H]5CC[C@]43C)[C@@H]12 | 127% (inactive)
CCCCC[C@H]1CC=C2C(=O)C(Cl)=C[C@@H]2CC=CCCCC(=O)O[C@@H](CCCCC)CC=C2C(=O)C(Cl)=C[C@@H]2CC=CCCCC(=O)O[C@@H](CCCCC)CC=C2C(=O)C(Cl)=C[C@@H]2CC=CCCCC(=O)O1 | 151% [8 µM] (inactive)
Cn1c(=O)c2c(ncn2CCC(=O)Nc2ccc(F)cc2)n(C)c1=O | 95% (inactive)
COc1ccc(-c2cc(-c3c(C)oc4cc5occc5c(OC)c4c3=O)nc(N)c2C#N)cc1OC | 77.1% (inactive)
COc1cc(NC(C)CN(CC(C)C)C(C)C)c2ncccc2c1 (stereo not drawn) | 120% (inactive)
COc1ccc(/C=C/C(=O)NCC(C)O)cc1 (stereo not drawn) | 89.1% (inactive)
Cc1cc(N(CCCNc2ccnc3cc(Cl)ccc23)Cc2ccco2)nc(Cl)n1 | 62.6% (inactive)
Cc1c(C)c2c(c(C)c1NC(=O)CCCCCCC(=O)O)CCC(C)(CCCC(C)CCCC(C)CCCC(C)C)O2 (stereo not drawn) | 87.6% (inactive)
CN(C)c1ccc(N=C2C=CC(=O)C=C2)cc1 | 111% (inactive)
Fc1ccc(NCc2nnc(-c3ccc(Cl)cc3)o2)cc1 | 126% (inactive)
COc1ccc(OCC(CO)N2CCN(c3ccccc3)CC2)cc1 (stereo not drawn) | 109% (inactive)
CCCCC(=O)OC1CCCCC1C (stereo not drawn) | 94.5% (inactive)
COc1ccc2c(c1)c(-c1nc(-c3cn(C)c4ncccc34)cs1)cn2CCN | 92.4% (inactive)
